We go through 6 compounds from PubChem BioAssay.

Active and inactive are the calls of the source.

In test [1] the test system is Human papillomavirus type 1a protein E7 (residues 44-93). The test can be described thus: small molecules binding HPV E7 44-93 – biochemical, small-molecule microarray, residues 44-93, 635 nm fluorescence, primary screen (AID 1108).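 Further: E7 fragment applied at 1 µg/mL in TBST for 1 h at 4 C; score combines spot fluorescence with its signal to noise ratio.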 Particulars: fluorescence 635 nm, higher = more signal.
Test [2] is described as follows: hepatitis C replication reporter changes, two-sided – Huh7 cells, luciferase reporter, HCV replication inhibitor project, primary screen (AID 1109).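 Further: huh7 hepatoma cells harbouring a luciferase neomycin HCV replicon reporter; luciferase luminescence as measure of HCV replicon replication; test concentration not given here.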 Particulars: Huh7 HCV replicon luciferase reporter, 48 h; higher = more signal. (In general: A reporter such as luciferase makes a cellular process visible.)
Test [3] has as its target Left-right determination factor 2 (Homo sapiens) (UniProt O00292). The test can be described thus: small molecules binding LEFTY2 protein – biochemical, small-molecule microarray, 635 nm fluorescence scan, primary screen (AID 1110). Particulars: higher = more signal.
Test [4] addresses Calmodulin-1 (Homo sapiens) (UniProt P0DP23). The test can be described thus: small molecules binding calmodulin-1 with EGTA – biochemical, small-molecule microarray, Cy5-labelled CALM1, profiling panel (AID 1111).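 Further: labelled calmodulin applied in Tris saline Tween buffer holding calcium plus EGTA and DTT.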 Particulars: Cy5-CALM1 binding fluorescence, higher = more signal.
For test [5] the target is unchanged. Description: small molecules binding Ca-loaded calmodulin-1 – biochemical, small-molecule microarray, Cy5-labelled CALM1, plus calcium, artefact control for SMM control-protein annotation, profiling panel (AID 1112).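 Further: score merges spot fluorescence with signal to noise from triplicate slides.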 Particulars: Cy5-CALM1 binding fluorescence, higher = more signal.
Test [6] in a line: probe aWnt5a binding to arrayed compounds – biochemical, biotinylated probe, 635/667 nm fluorescence, primary screen (AID 1113).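 Further: score merges 667 nm fluorescence intensity with signal-to-noise per printed feature.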 As to conditions: small-molecule microarray, higher = more signal.
Test [7] can be described thus: probe aShh binding to arrayed compounds – biochemical, biotinylated probe, 635/667 nm fluorescence, primary screen (AID 1114).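 Further: probe is biotin-labelled aShh protein from a stem cell growth factor screen; measures binding of labelled protein to compounds printed on the slide; score merges feature fluorescence at 667 nm with signal-to-noise.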 As to conditions: small-molecule microarray, higher = more signal.
Test [8] is described as follows: probe aNog binding to arrayed compounds – biochemical, biotinylated probe, 635/667 nm fluorescence, primary screen (AID 1115).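 Further: probe is biotinylated aNog protein used at 0.15 µg/mL for 1 h at 4 C; z-score combines 667 nm fluorescence of each spot with its signal to noise.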 As to conditions: small-molecule microarray, higher = more signal.
Test [9] deals with Torsin-1A-interacting protein 1 (Homo sapiens) (UniProt Q5JTV8). Description: compound microarray binding of lysate hLAP1 – cell lysate, small-molecule microarray, COS7 lysate, 635/667 nm fluorescence, primary screen (AID 1116). As to conditions: 635 nm fluorescence, higher = more signal.
Test [10] addresses Alpha-bungarotoxin (Bungarus multicinctus) (UniProt P60615). The test can be described thus: compounds binding labelled alpha-BTX control protein – biochemical, small-molecule microarray, Alexa647 label, 635/667 nm fluorescence, artefact control for SMM control protein annotation, profiling panel (AID 1117). As to conditions: alpha-BTX-A647 binding fluorescence, higher = more signal.

A further test has as its target Albumin (Bos taurus) (UniProt P02769). The test can be described thus: compounds binding labelled BSA control protein – biochemical, small-molecule microarray, Alexa647 label, 635/667 nm fluorescence, artefact control for SMM control protein annotation, profiling panel (AID 1118).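 Further: score merges 667 nm emission intensity and signal-to-noise per printed compound spot.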 As to conditions: BSA-A647 binding, fluorescence 635 nm, higher = more signal.
Test [11] can be described thus: probe aXIP binding to arrayed compounds – biochemical, NeuroSMM set, 635/667 nm fluorescence, primary screen (AID 1119).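 Further: probe is the protein aXip251-270 applied at 1 µg/mL to compound-printed slides; binding of probe to printed compounds measured as 667 nm fluorescence plus signal to noise.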 As to conditions: small-molecule microarray, higher = more signal, called active from +8 up or from −8 down.
Test [12] is described as follows: probe aNOTCH3 binding on compound microarray – biochemical, small-molecule microarray, 635/667 nm fluorescence, primary screen (AID 1120).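 Further: probe is a biotin-tagged antibody raised against NOTCH3 rather than NOTCH3 protein; score merges spot fluorescence near 667 nm with spot signal to noise.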 Particulars: higher = more signal.
Test [13] is described as follows: probe aNOTCH2 binding on compound microarray – biochemical, small-molecule microarray, 635/667 nm fluorescence, primary screen (AID 1121).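 Further: score merges feature fluorescence read at 667 nm with its signal to noise.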 As to conditions: higher = more signal.
In test [14] the target is Carbonic anhydrase 2 (Homo sapiens) (UniProt P00918). Description: compounds binding carbonic anhydrase 2 – biochemical, small-molecule microarray, Alexa647-labelled CAII, profiling panel (AID 1122). As to conditions: CAII-A647 binding fluorescence, higher = more signal.
Test [15] can be described thus: COS7 lysate on small-molecule microarray, probe aHis, 635 nm (AID 1123).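 Further: z-score combines 667nm fluorescence intensity with signal-to-noise per printed compound spot.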 Particulars: COS7 cell lysate, fluorescence, higher = more signal.
Test [16] is described as follows: probe aLAP1 signal on lysate-treated microarray – cell lysate, small-molecule microarray, COS7 lysate, primary screen (AID 1124).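 Further: lysate comes from COS7 cells expressing LAP1 and is applied at 0.3 µg/mL; score merges spot fluorescence near 667 nm with signal-to-noise over triplicate slides.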 Particulars: probe aLAP1, fluorescence, higher = more signal.
Another test concerns Sam68 (KHDRBS1). The test can be described thus: compounds binding KHDRBS1 protein – biochemical, small-molecule microarray, 635 nm fluorescence, primary screen (AID 1125).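 Further: score merges 667 nm channel intensity with signal to noise over triplicate slides.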 As to conditions: higher = more signal.
Test [17] has as its system Chordin-like protein 2 (CHRDL2). The test can be described thus: compounds binding chordin-like 2 – biochemical, small-molecule microarray, 635 nm fluorescence, primary screen (AID 1126).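 Further: printed compound slides probed with Chrdl2 protein at 4 µg/mL for 1 h at 4 C; score merges 667 nm emission intensity with signal to noise over three replicate slides.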 As to conditions: fluorescence 635 nm, higher = more signal.
Test [18] addresses Concanavalin-A (Canavalia ensiformis) (UniProt P02866). Description: compounds binding concanavalin A lectin – biochemical, small-molecule microarray, Alexa647 label, 635 nm, artefact control for SMM control protein annotation, primary screen (AID 1127).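 Further: z combines 667 nm emission intensity with signal-to-noise across three replicate slides.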 As to conditions: ConA-A647 binding fluorescence, higher = more signal.

Sequence of Albumin (Bos taurus) (P02769 whole entry, looked up): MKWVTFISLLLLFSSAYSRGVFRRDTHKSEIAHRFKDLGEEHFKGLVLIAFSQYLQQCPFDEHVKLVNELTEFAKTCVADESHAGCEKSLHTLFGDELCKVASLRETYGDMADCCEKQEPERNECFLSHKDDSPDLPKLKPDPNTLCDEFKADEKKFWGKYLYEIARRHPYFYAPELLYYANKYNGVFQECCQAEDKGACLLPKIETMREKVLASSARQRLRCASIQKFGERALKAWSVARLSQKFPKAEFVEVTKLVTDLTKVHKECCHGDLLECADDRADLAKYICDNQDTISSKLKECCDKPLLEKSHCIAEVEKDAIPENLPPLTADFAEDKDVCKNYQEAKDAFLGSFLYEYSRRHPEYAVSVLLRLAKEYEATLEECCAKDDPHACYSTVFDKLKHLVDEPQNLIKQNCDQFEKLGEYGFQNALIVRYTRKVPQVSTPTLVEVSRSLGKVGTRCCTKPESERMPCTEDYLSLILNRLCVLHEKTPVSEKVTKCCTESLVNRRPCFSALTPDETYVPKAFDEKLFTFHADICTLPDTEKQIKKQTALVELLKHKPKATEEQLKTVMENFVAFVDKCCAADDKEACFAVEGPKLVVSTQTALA
Sequence of Left-right determination factor 2 (Homo sapiens) (O00292 whole entry, looked up): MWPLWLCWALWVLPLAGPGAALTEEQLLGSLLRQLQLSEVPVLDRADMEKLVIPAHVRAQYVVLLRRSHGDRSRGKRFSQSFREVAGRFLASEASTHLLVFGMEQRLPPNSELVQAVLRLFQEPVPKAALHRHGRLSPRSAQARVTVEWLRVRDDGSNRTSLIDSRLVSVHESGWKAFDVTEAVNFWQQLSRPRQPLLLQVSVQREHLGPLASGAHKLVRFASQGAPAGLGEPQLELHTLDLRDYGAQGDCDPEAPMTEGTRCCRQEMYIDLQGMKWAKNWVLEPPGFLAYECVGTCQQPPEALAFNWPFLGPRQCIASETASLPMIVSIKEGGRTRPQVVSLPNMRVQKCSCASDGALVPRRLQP
Sequence of Concanavalin-A (Canavalia ensiformis) (P02866 whole entry, looked up): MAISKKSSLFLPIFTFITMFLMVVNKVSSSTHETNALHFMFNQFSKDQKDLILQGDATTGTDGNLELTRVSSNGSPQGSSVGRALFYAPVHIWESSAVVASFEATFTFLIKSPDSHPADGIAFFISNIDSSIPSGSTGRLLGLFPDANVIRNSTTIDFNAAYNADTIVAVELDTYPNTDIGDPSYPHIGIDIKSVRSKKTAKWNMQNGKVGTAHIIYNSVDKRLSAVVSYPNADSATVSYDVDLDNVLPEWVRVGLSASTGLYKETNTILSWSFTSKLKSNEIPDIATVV
Sequence of Torsin-1A-interacting protein 1 (Homo sapiens) (Q5JTV8 whole entry, looked up): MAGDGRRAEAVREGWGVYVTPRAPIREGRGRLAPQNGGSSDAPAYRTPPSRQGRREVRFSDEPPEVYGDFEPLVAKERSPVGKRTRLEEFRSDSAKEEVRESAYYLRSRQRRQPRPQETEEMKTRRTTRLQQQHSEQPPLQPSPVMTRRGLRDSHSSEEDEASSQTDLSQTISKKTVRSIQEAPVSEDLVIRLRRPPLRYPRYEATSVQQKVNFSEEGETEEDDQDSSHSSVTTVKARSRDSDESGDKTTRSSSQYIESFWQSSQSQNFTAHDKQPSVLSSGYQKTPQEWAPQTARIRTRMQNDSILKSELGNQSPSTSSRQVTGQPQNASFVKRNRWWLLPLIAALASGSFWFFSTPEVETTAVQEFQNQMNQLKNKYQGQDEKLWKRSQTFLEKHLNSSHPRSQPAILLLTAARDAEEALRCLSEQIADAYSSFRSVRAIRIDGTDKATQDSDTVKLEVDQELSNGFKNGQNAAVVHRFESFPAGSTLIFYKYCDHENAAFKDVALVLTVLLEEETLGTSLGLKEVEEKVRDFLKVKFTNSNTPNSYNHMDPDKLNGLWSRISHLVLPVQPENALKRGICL
Sequence of Alpha-bungarotoxin (Bungarus multicinctus) (P60615 whole entry, looked up): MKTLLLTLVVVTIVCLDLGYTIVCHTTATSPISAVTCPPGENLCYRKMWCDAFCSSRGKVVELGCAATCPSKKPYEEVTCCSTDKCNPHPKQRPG

For the compound `Cc1ccc(C(C)CC(O)C2C=CC3C(=O)N(c4ccccc4)C(=O)C3N2Nc2ccc(C(C)C)cc2)o1` (stereo not given), the composite z-score in test [1] was 1.33; in test [3], -0.0337; in [4], 2.35; in [5], 1.01; in test [6] it was 0.14; in test [7], -0.043. Besides, the composite z-score was found to be 0.0485 in test [8]; 0.801 in [9]; 1.64 in test [10]; 0.935 in the test with Albumin (Bos taurus); 0.126 in test [12]; 0.299 in test [13]. Moreover, the composite z-score in test [14] was 0.541; in test [15], 1.33; in test [16], 0.835; in the test on Sam68 (KHDRBS1) it was 1.28; in test [17], -0.527; in [18], 1.15. In [2], this compound had a z-score of 1.02. Besides, the composite Z-score in test [11] is -0.263 (inactive).

Consider `COc1cc(CO)cc(I)c1O[C@H]1C=C(C(=O)NCCO)C[C@@H](NCc2ccccc2F)[C@@H]1O`, for which the composite z-score is 0.509 in test [1]; 0.365 in test [3]; -0.154 in test [4]; -0.327 in test [5]; -0.264 in test [6]; -0.138 in [7]. Besides, the composite z-score was -0.103 in test [8]; 1.4 in test [9]; 0.109 in test [10]; 0.162 in the test with Albumin (Bos taurus); 0.0979 in test [12]; -0.179 in [13]. The composite z-score came to 0.218 in [14]; 0.558 in test [15]; 0.303 in [16]; 1.02 in the test with Sam68 (KHDRBS1); 0.486 in [17]; 0.746 in test [18]. The z-score in test [2] was -2.62. The composite Z-score in test [11] is 0.235 (inactive).

As for `COCCOC(=O)N1C(=O)[C@@]2(c3ccccc31)[C@H](c1ccc(OCCO)cc1)N1[C@H](c3ccccc3)[C@H](c3ccccc3)OC(=O)[C@H]1[C@@H]2C(=O)Nc1nc2ccccc2s1`, the composite z-score is 1.34 in test [1]; 0.492 in test [3]; 1.68 in test [4]; 0.397 in [5]; 0.0431 in [6]; -0.0769 in test [7]. In addition, the composite z-score is 0.516 in [8]; 0.903 in test [9]; 1.13 in test [10]; 0.903 with Albumin (Bos taurus); -0.0059 in [12]; -0.0089 in test [13]. The composite z-score worked out at 0.55 in test [14]; 2.74 in test [15]; 0.676 in test [16]; 1.3 in the test on Sam68 (KHDRBS1); 0.232 in [17]; 1.17 in [18]. In [2], the z-score was -1.33. Moreover, the composite Z-score in test [11] was 0.171 (inactive).

Take `COc1ccc([Si](C)(C)[C@H]2[C@H](CCO)O[C@@]3(C(=O)N(Cc4cccc(N5CCCCC5=O)c4)c4ccccc43)[C@@H]2C)cc1`: the composite z-score was 1.25 in test [1]; 1 in test [3]; 0.557 in [4]; 0.388 in test [5]; -0.0919 in test [6]; 0.149 in test [7]. Besides, the composite z-score in test [8] is 0.304; in [9], 0.753; in test [10], 1.22; with Albumin (Bos taurus) it was 0.378; in test [12] it was -0.0984; in [13] it was -0.148. Further, the composite z-score in [14] came out at 0.394; in [15], 1.31; in [16] it was 0.264; in the test on Sam68 (KHDRBS1) it was 1.15; in test [17] it was 0.769; in [18], 1.1. In addition, the z-score in test [2] was -5.07. In test [11], the composite Z-score is 0.299 (inactive).

Turning to `CCCCN1CC=CC23O[C@@H]4C=CCOC(=O)[C@@H]4[C@H]2C(=O)N(C(C)CO)[C@@H]3C1=O` (stereo not given in full), the composite z-score in [1] is -1.31; in test [3], -1.29; in test [4], -0.397; in test [5], 0.5; in test [6] it was -0.169; in test [7], -0.209. For the same compound, the composite z-score is 0.26 in [8]; -0.194 in test [9]; -0.714 in [10]; -1.04 with Albumin (Bos taurus); -0.154 in test [12]; -0.118 in test [13]. Also, the composite z-score is 0.904 in test [14]; -0.819 in test [15]; -0.0435 in test [16]; -1.6 with Sam68 (KHDRBS1); -1.98 in [17]; -1.33 in test [18]. Moreover, in test [2], the z-score was -0.748. Further, the composite Z-score in test [11] is -0.527 (inactive).

In the case of `C=C(COC)/C(=C/C[C@@H](OC(=O)c1ccncc1)c1cccc(OCCO)c1)c1cnc2ccccc2c1`, the composite z-score in test [1] was 0.429; in test [3], 1.04; in [4], 1.3; in test [5] it was -0.102; in test [6], -0.0161; in test [7], 0.259. Moreover, the composite z-score came out at 0.581 in test [8]; 1.54 in test [9]; 3.87 in test [10]; 0.716 in the test with Albumin (Bos taurus); 0.43 in test [12]; 0.0815 in [13]. Moreover, the composite z-score came out at 1.01 in test [14]; 1.91 in test [15]; 0.919 in test [16]; 1.31 in the test on Sam68 (KHDRBS1); 1.44 in [17]; 1.24 in [18]. For the same compound, the z-score in test [2] is -3.87. Moreover, the composite Z-score in test [11] was 0.161 (inactive).
